Results on five compounds are retold here after PubChem BioAssay.

Assay [1] relates to PRMT1 (protein arginine N-methyltransferase 1). Nature of the assay: PRMT1 binders on small-molecule microarrays, primary screen, biochemical, small-molecule microarray, 635 nm fluorescence (AID 1088).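 Also: binding of Prmt1 protein to compounds spotted on small-molecule microarray slides.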 To be noted: small-molecule microarray binding, higher = more signal.
Assay [2] is described as follows: yeast growth modulation, basal conditions, primary screen, YJM789 clinical isolate, OD600, 24 h (AID 1089).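 Also: growth of clinical yeast isolate S. cerevisiae YJM 789 seeded 1000 cells per well; test concentration not given here.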 To be noted: S. cerevisiae YJM789 growth, higher = more signal, called active from +8 up or from −8 down.
Assay [3] in a line: fission yeast growth modulation, primary screen, strain 972, OD600, 24 h, no modulator (AID 1090).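 Also: basal condition with compound alone and no growth modifier present; test concentration not given here.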 To be noted: S. pombe 972 growth, higher = more signal, called active from +8 up or from −8 down.
Assay [4] can be described thus: S. cerevisiae growth modulation with rapamycin, primary screen, strain BY4716, OD600, 96 h (AID 1091). Also: test concentration not given here. To be noted: higher = more signal, called active from +8 up or from −8 down.
The target of assay [5] is Torsin-1A-interacting protein 2 (Homo sapiens) (UniProt Q8NFQ8). Put plainly: LULL1 binders on small-molecule microarray, primary screen, cell lysate, human LULL1 lysate, 635/667 nm fluorescence (AID 1092).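 Also: probe is lysate of COS7 cells overexpressing human LULL1; score merges per-feature 667 nm fluorescence with signal-to-noise.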 To be noted: hLULL1 lysate binding, 635 nm fluorescence, higher = more signal.
Assay [6] is described as follows: E. coli growth modulation, two-sided OD650, primary screen, E. coli filamentation project, strain DRC41, 24 h (AID 1093).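 Also: MC1000 strain lacking acrAB efflux and sulA so SOS filamentation is blocked; test concentration not given here.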 To be noted: OD650, 24 h, higher = more signal, called active from +8 up or from −8 down.
A short description of assay [7]: small-molecule microarray binders of probe aLefty2, primary screen, biochemical, biotinylated probe, 635/667 nm fluorescence (AID 1094).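 Also: score merges spot fluorescence near 667 nm with spot signal-to-noise ratio.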 To be noted: higher = more signal.
Assay [8] has as its system Noggin (protein binding on small-molecule microarray). Put plainly: Noggin binders on small-molecule microarray, primary screen, biochemical, 635/667 nm fluorescence (AID 1095).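 Also: score merges 667 nm feature fluorescence with signal to noise over triplicate slides.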 To be noted: 635 nm fluorescence, higher = more signal.
Assay [9] concerns the target Neurogenic locus notch homolog protein 3 (Homo sapiens) (UniProt Q9UM47). Put plainly: NOTCH3 binders on small-molecule microarray, primary screen, biochemical, 635/667 nm fluorescence (AID 1096). To be noted: NOTCH3 binding, 635 nm fluorescence, higher = more signal.
A short description of assay [10]: small-molecule microarray binders of probe aEGFR, primary screen, biochemical, biotinylated probe, 635/667 nm fluorescence (AID 1097).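 Also: probe is a biotinylated anti-EGFR antibody binding compounds printed on slides; score combines fluorescence near 667 nm and signal to noise of each spot.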 To be noted: higher = more signal.
Assay [11] relates to Plasmodium falciparum Sir2 (PF13_0152, Sir2A). Put plainly: pfSir2 binders on small-molecule microarrays, primary screen, biochemical, small-molecule microarray, 635 nm fluorescence (AID 1098).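 Also: score merges spot fluorescence intensity with its signal-to-noise ratio.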 To be noted: small-molecule microarray binding, fluorescence 635 nm; higher = more signal.
A short description of assay [12]: small-molecule microarray binders of probe aDKK1, primary screen, biochemical, biotinylated probe, 635/667 nm fluorescence (AID 1099).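 Also: score merges 667nm spot fluorescence with signal to noise across triplicate slides; reference of the scale not given here.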 To be noted: higher = more signal.
Assay [13] in a line: small-molecule microarray binders of probe aCHRDL2, primary screen, biochemical, biotinylated probe, 635/667 nm fluorescence (AID 1100). To be noted: higher = more signal.
Assay [14] can be described thus: splicing luciferase reporter signal modulators, primary screen, spliceosome inhibition project, cell-based, HEK293, splice +/- reporter (AID 1101).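 Also: HEK293 cells carrying a splicing-competent luciferase reporter gene; test concentration not given here.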 To be noted: luminescence, 24 h, higher = more signal, called active from +8 up or from −8 down. A general note: A reporter such as luciferase makes a cellular process visible.
In assay [15] the target is Fibroblast growth factor 10 (Homo sapiens) (UniProt O15520). Put plainly: FGF10 binders on small-molecule microarrays, primary screen, biochemical, small-molecule microarray, 635 nm fluorescence (AID 1102). To be noted: FGF10 binding, fluorescence 635 nm, higher = more signal.
Assay [16] concerns glycogen synthase kinase-3 (GSK3A per assay name; protocol says GSK3B). Put plainly: GSK3 binders on small-molecule microarrays, primary screen, biochemical, small-molecule microarray, 635 nm fluorescence, GSK3A (AID 1103). Also: the record names both GSK3A and GSK3B. To be noted: small-molecule microarray binding, fluorescence 635 nm; higher = more signal.
Assay [17] concerns the target Epidermal growth factor receptor (Homo sapiens) (UniProt P00533). Nature of the assay: EGFR binders on small-molecule microarrays, primary screen, biochemical, small-molecule microarray, 635 nm fluorescence (AID 1104).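 Also: score merges 667 nm emission intensity with spot signal to noise over triplicate slides.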 To be noted: EGFR binding, higher = more signal.
In assay [18] the target is Follistatin-related protein 3 (Homo sapiens) (UniProt O95633). Nature of the assay: FSTL3 binders on small-molecule microarrays, primary screen, biochemical, small-molecule microarray, 635 nm fluorescence (AID 1105).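 Also: score merges emission near 667 nm and signal to noise per printed spot across three slides.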 To be noted: FSTL3 binding, higher = more signal.
Assay [19] deals with Dickkopf-related protein 1 (Homo sapiens) (UniProt O94907). Nature of the assay: DKK1 binders on small-molecule microarrays, primary screen, biochemical, small-molecule microarray, 635 nm fluorescence scan (AID 1106).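 Also: score merges emission near 667 nm with signal to noise over three replicate slides.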 To be noted: DKK1 binding, higher = more signal.
In assay [20] the test system is Inhibin beta A chain (activin A). Nature of the assay: INHBA (activin A) binders on microarrays, primary screen, biochemical, small-molecule microarray, 635 nm fluorescence scan (AID 1107).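 Also: mouse activin A protein probed at 4.33 µg/mL on printed slides; score merges bound-protein fluorescence near 667 nm with spot signal-to-noise.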 To be noted: small-molecule microarray binding, higher = more signal.

Activity calls are given as the source filed them.

Chain of Dickkopf-related protein 1 (Homo sapiens) (O94907 whole entry, looked up): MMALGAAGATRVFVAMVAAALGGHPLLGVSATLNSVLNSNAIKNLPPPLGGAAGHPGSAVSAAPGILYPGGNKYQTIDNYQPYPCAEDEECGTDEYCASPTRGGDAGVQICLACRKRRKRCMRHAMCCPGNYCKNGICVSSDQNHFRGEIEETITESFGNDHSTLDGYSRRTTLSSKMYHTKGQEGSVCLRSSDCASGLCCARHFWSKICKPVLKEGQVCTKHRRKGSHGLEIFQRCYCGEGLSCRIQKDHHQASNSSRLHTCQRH
Chain of Follistatin-related protein 3 (Homo sapiens) (O95633 whole entry, looked up): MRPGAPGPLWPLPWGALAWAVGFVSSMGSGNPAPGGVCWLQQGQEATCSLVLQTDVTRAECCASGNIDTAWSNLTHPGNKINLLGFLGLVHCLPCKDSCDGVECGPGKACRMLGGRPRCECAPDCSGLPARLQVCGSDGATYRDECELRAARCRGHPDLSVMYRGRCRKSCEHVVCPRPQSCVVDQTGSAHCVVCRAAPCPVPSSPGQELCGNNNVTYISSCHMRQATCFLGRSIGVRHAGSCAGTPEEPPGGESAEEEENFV
Chain of Fibroblast growth factor 10 (Homo sapiens) (O15520 whole entry, looked up): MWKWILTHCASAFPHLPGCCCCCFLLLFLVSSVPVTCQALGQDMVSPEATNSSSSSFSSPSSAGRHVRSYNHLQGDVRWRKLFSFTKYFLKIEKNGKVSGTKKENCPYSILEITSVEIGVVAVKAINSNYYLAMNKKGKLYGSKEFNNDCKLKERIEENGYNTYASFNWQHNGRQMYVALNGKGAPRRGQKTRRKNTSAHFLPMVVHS
Chain of Neurogenic locus notch homolog protein 3 (Homo sapiens) (Q9UM47 whole entry, looked up): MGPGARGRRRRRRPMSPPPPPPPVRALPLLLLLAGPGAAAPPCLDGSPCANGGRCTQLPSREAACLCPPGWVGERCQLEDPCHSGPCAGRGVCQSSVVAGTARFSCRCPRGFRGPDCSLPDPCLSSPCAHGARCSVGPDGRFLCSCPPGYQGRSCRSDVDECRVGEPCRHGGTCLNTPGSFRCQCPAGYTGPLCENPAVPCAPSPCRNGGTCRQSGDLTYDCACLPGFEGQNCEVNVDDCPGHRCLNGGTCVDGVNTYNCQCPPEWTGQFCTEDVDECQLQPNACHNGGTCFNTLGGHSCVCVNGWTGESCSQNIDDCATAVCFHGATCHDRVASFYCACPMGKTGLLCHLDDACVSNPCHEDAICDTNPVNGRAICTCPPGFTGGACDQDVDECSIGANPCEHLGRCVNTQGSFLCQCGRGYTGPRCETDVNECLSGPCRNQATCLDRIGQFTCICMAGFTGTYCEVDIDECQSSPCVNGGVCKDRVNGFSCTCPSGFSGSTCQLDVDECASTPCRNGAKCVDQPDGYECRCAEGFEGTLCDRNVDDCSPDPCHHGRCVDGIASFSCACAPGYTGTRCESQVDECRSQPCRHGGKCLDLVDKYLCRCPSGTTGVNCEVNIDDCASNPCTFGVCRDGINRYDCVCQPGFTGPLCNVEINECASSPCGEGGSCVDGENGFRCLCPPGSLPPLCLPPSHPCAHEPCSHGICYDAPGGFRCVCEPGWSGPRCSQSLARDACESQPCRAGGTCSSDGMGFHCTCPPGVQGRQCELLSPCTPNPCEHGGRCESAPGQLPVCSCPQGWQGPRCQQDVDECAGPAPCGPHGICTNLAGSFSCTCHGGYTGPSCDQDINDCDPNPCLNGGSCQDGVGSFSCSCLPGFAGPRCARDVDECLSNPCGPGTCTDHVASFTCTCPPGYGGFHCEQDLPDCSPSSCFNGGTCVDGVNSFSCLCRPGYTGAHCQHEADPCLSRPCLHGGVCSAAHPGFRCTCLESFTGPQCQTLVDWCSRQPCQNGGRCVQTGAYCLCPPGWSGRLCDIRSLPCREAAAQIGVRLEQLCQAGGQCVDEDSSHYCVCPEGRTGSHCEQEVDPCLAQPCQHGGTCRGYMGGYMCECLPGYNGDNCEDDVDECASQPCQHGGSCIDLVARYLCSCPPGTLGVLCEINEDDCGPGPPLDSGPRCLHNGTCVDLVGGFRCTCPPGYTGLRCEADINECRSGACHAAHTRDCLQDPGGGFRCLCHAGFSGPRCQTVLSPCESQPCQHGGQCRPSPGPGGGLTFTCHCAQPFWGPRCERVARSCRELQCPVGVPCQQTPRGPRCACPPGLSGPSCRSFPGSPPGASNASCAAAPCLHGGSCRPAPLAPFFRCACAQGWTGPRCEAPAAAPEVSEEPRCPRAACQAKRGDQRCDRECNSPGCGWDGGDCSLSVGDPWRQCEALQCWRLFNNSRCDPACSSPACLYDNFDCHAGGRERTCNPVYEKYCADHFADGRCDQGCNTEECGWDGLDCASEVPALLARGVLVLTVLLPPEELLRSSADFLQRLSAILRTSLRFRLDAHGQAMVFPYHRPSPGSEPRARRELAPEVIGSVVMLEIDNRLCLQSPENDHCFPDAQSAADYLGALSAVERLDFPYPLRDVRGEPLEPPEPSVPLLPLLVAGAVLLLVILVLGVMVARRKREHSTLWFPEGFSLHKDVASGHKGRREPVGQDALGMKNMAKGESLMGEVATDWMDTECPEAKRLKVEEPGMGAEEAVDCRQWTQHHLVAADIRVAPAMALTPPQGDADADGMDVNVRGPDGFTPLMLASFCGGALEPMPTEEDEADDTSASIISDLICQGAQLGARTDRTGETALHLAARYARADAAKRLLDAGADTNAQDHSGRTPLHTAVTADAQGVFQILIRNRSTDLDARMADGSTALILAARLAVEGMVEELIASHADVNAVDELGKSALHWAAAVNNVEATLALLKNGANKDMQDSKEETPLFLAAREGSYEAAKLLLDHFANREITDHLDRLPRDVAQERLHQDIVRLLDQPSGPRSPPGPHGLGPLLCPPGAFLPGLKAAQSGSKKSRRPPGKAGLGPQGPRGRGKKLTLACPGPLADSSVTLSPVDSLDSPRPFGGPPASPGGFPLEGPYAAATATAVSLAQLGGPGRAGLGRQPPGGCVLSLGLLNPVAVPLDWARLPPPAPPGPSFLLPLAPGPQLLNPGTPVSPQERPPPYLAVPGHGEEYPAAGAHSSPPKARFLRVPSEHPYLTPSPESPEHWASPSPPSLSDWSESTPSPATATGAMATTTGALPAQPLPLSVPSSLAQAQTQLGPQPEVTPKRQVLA
Chain of Epidermal growth factor receptor (Homo sapiens) (P00533 whole entry, looked up): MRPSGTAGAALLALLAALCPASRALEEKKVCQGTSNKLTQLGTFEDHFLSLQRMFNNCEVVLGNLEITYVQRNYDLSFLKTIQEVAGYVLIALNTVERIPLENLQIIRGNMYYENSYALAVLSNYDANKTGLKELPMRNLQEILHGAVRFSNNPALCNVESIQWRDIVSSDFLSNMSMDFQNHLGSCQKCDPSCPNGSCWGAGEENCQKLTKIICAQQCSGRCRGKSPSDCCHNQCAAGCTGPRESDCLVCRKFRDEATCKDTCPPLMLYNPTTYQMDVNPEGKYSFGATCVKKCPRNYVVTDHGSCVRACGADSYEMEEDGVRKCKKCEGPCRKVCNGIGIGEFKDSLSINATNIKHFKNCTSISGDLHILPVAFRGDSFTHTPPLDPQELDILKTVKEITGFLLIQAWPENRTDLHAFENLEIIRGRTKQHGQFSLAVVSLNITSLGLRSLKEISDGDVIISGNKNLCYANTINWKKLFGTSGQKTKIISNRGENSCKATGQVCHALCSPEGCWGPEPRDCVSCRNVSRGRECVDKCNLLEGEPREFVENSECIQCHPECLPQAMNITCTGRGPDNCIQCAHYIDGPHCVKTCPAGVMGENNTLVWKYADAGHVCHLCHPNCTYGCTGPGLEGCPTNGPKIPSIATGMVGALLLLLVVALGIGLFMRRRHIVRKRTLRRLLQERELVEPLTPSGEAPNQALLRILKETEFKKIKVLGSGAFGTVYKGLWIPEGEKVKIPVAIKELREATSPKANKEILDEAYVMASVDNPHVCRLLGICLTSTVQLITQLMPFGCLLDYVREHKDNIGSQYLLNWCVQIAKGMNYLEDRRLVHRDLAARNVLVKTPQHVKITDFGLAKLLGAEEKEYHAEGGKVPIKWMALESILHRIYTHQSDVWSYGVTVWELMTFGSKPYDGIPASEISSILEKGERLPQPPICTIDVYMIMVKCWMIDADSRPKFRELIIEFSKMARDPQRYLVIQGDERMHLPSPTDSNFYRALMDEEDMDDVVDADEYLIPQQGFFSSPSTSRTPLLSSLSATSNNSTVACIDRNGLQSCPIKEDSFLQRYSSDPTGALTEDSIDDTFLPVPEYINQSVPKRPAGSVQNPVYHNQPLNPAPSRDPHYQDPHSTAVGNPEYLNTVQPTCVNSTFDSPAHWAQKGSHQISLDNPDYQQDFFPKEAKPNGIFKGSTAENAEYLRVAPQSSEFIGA
Chain of Torsin-1A-interacting protein 2 (Homo sapiens) (Q8NFQ8 whole entry, looked up): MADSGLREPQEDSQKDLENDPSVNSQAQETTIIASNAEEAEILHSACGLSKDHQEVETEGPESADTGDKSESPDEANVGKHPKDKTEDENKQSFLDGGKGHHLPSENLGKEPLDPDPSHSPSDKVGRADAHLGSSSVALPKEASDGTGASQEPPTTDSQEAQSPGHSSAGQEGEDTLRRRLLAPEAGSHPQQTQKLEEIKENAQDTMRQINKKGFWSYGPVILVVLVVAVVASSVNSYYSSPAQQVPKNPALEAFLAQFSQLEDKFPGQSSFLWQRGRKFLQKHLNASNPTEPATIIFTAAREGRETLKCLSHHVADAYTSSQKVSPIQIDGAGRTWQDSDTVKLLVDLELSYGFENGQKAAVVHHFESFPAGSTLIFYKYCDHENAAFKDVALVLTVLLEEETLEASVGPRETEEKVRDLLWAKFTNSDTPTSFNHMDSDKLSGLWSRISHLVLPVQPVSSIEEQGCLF

As for `CCOC(=O)C1CCCCN1` (stereo not given), the composite z-score in assay [1] is 1.08; in [5], 1.16; in [7], 0.697; in assay [8], 0.458; in assay [9], 0.738; in [10], 0.641. In addition, the composite z-score in assay [11] is 0.19; in [12] it was 1.06; in assay [13] it was -0.193; in assay [15], 0.946; in assay [16], 0.682; in [17], 0.403. The composite z-score in [18] is 0.653; in [19], 0.516; in assay [20], -0.104. The z-score in assay [2] was -0.0725 (inactive); in [3], 0.438 (inactive); in [4], 0.363 (inactive); in assay [6], -0.0508 (inactive); in assay [14], -0.283 (inactive).
In the case of `COCCOC(=O)N1C(=O)[C@@]2(c3cc(C#Cc4ccc(OC)cc4)ccc31)[C@H](C(=O)Nc1nc3ccccc3s1)[C@H]1C(=O)O[C@H](c3ccccc3)[C@H](c3ccccc3)N1[C@@H]2c1ccc(O)cc1`, the composite z-score in assay [1] was 1.55; in assay [5] it was 2.74; in assay [7], -0.0071; in assay [8], 1.55; in [9], 1.08; in [10] it was 0.213. Besides, the composite z-score in assay [11] was 1.48; in [12], 0.166; in assay [13], -0.0767; in assay [15] it was 1.39; in [16], 1.29; in assay [17], 0.571. Further, the composite z-score in assay [18] turned out to be 1.24; in assay [19] it was 0.875; in [20], 0.318. Also, the z-score in [2] was 0.903 (inactive); in assay [3] it was 0.842 (inactive); in assay [4] it was 1.16 (inactive); in assay [6] it was 1.57 (inactive); in [14], -0.591 (inactive).
For `CCOC(=O)C1=CC[C@@H](c2ccccc2C(F)(F)F)N(S(=O)(=O)c2ccc(C)cc2)[C@H]1c1ccc(C#N)cc1`, the composite z-score in [1] is 0.884; in assay [5], 2.56; in assay [7] it was -0.0099; in [8], 0.292; in assay [9] it was 1.03; in assay [10], -0.0061. Besides, the composite z-score came to 0.668 in assay [11]; 0.648 in assay [12]; 0.276 in assay [13]; 0.719 in [15]; 1.2 in [16]; 0.593 in [17]. For the same compound, the figures for the composite z-score in [18], in [19] and in assay [20] were 0.772, 0.35 and 0.307, respectively. In addition, the z-score was -0.242 (inactive) in assay [2]; 1.2 (inactive) in assay [3]; 3.51 (inactive) in assay [4]; -0.156 (inactive) in assay [6]; -0.476 (inactive) in [14].
With `C=CCOC(=O)[C@H]1[C@@H]2C(=O)O[C@@H](c3ccccc3)[C@@H](c3ccccc3)N2[C@@H](c2ccc(OCCOC(=O)[C@H]3C[C@H]4C(=O)N[C@@H](CC(C)C)C(=O)N4[C@H]3c3cccc(OCCO)c3)cc2)[C@]12C(=O)Nc1ccc(I)cc12`, the composite z-score was 1.48 in assay [1]; 2.76 in assay [5]; -0.0416 in [7]; 0.972 in assay [8]; 0.97 in [9]; 0.0436 in assay [10]. Further, the composite z-score in [11] was 1.36; in [12] it was -0.122; in assay [13], 0.18; in assay [15], 1.33; in assay [16], 1.31; in assay [17], 1.21. The results for the composite z-score in assay [18], in [19] and in [20] were 0.919, 0.963 and 0.535, respectively. Further, the z-score was 0.219 (inactive) in [2]; 0.46 (inactive) in assay [3]; 2.8 (inactive) in assay [4]; -0.266 (inactive) in [6]; 0.642 (inactive) in assay [14].
With `CCCC[C@@H](O)C1=C(COc2ccccc2)C[C@H]2C(=O)N(C)C(=O)[C@H]2[C@H]1CO`, the composite z-score was 0.129 in assay [1]; -0.988 in [5]; -0.247 in [7]; 0.273 in assay [8]; -0.242 in assay [9]; -0.225 in assay [10]. In addition, the composite z-score was 0.119 in assay [11]; -0.423 in assay [12]; -0.575 in assay [13]; -0.0816 in assay [15]; -0.0425 in assay [16]; -0.333 in [17]. Besides, the composite z-score was -0.0008 in assay [18], -0.0034 in assay [19] and 0.799 in [20]. Further, the z-score in [2] was -2.42 (inactive); in assay [3] it was -1.79 (inactive); in assay [4] it was -0.561 (inactive); in assay [6], 1.31 (inactive); in assay [14], -1.3 (inactive).
